Unmarked numbers belong to inactive results. Records with an inconclusive call do not appear. Where a call stands in place of a potency, no number is given. Active and inactive are the calls of the source. The call rests on the fitted dose curve; in most records, active means well fitted curve in the direction sought with a large enough effect; inconclusive means small, poorly fitted or top-dose-only effect, or another doubt; inactive means no such curve, though single readings can be large; an effect the other way counts as inactive or inconclusive. *1 amine or outer side, *2 acyl side, *3 side chain or, on linkers, in order; H or OH if unused. Where a SMILES comes first, the peptide text is derived from it. [ ]: non-standard residue; d: D form. X13 = O=C(C(CC(O)CO)O[*:1])[*:2]; NMeV = CN[CH](C(=O)O)C(C)C; NMeA = CN[CH](C)C(=O)O; βAla = NCCC(=O)O
Legend:
[1] = biological target: Glutathione peroxidase 1 (Homo sapiens) (UniProt P07203); assay: Primary qHTS Assay for Inhibitors of Recombinant Selenoprotein Glutathione Peroxidase 1 (GPX1) (AID 1845191); further: nearly all actives have a fitted effect of over 65% in size
Glutathione peroxidase 1 (Homo sapiens), sequence (P07203 whole entry, looked up): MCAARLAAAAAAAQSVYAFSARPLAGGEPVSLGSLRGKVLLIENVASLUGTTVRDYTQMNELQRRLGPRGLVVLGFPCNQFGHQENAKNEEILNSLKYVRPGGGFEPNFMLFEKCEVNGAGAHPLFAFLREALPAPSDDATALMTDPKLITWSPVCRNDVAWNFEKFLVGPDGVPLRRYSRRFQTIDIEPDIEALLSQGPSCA
Outline: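 GR-coupled assay: compounds preincubated 30 min at room temperature with GPX1, then reaction started with CHP; final 10 nM GPX1, 1 mM GSH, 0.5 mM CHP, 0.5 mM NADPH, 100 nM GR, 0.01% BSA, pH 7.5 Tris buffer. NADPH fluorescence (340/450 nm) read at 0 and 15 min.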

[2] = biological target: Phospholipid hydroperoxide glutathione peroxidase GPX4 (Homo sapiens) (UniProt P36969); assay: Primary qHTS Assay for Inhibitors of Recombinant Selenoprotein Glutathione Peroxidase 4 (GPX4) (AID 1845192); further: nearly all actives have a fitted effect of over 65% in size; on activity change, negative = inhibition: series mostly up to about 50 µM
Phospholipid hydroperoxide glutathione peroxidase GPX4 (Homo sapiens), sequence (P36969 whole entry, looked up): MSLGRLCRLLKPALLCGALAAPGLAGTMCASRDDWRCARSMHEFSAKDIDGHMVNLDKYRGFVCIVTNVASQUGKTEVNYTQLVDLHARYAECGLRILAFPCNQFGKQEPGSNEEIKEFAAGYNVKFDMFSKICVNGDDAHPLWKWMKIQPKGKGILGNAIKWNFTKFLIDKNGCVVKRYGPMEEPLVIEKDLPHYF
Outline: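 GR-coupled assay: recombinant GPX4 preincubated 30 min with compound at room temperature; final 200 nM GPX4, 1 mM GSH, 0.5 mM cumene hydroperoxide, 0.5 mM NADPH, 100 nM GR, 0.01% BSA, pH 7.5 Tris. NADPH fluorescence (340/450 nm) read at 0 and 15 min.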

[3] = biological target: Luciferin 4-monooxygenase (Photinus pyralis) (UniProt P08659); assay: Primary firefly luciferase (FLuc) qHTS assay for identification of artifact compounds. (AID 1845220); further: nearly all actives have a fitted effect of over 60% in size; on activity change, negative = inhibition: series mostly up to about 54 µM
Outline: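 Titrated compounds were incubated 15 min at RT, protected from light, with luciferin and ATP at 10 uM; reaction started with 10 nM FLuc, luminescence imaged at 5 min, and concentration-response fitted by Hill equation.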

[4] = Primary fluorescence-based thiol-reactive (MSTI) qHTS assay for identification of artifact compounds. (AID 1845221); further: nearly all actives have a fitted effect of over 65% in size; further: potency means the concentration at half of the fitted maximal effect;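 on activity change, negative = thiol reactive: series mostly up to about 54 µM; thiol-reactive compounds lower the probe fluorescence signal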
Outline: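 Reactivity toward the thiol probe MSTI (4 uM) is scored by fluorescence at Ex/Em 525/598 nm after 1 h at room temperature. Acetyl-MSTI and MSTI define the activity scale.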

[5] = tested on: Nanoluciferase (engineered Oplophorus gracilirostris luciferase); assay: Primary Nanoluciferase (NLuc) qHTS assay for identification of artifact compounds. (AID 1845222);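 further: NLuc secreted into diluted conditioned medium of S16 cells; series mostly up to about 54 µM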
Outline: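 qHTS format, against NLuc in S16 cell-conditioned medium. Nano-Glo substrate 1:100 was added after 15 min at room temperature. Luminescence was taken after a further 5 min.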

[6] = Primary redox qHTS assay for identification of artifact compounds. (AID 1845223)
Outline: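 Amplex Red (25 uM) and HRP (250 mU/mL) in HBSS, with compounds for 15 min, then 250 uM DTT for 30 min, room temperature, dark. Fluorescence 525/598 nm read; normalized to DMSO and 10 uM DA3003; Hill fit.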

SMILES | Potency [1] | Potency [2] | Potency [3] | Potency [4] | Potency [5] | Potency [6] | activity change, negative = inhibition [3] | activity change, negative = thiol reactive [4] | activity, negative = inhibition [5] | redox activity (% of DA3003) [6] | outcome [3]
C/C1=C\CC(C)(C)/C=C/C/C(C(=O)O)=C/CC1 | inactive | inactive | inactive | inactive | inactive | inactive |  |  |  |  | 
COc1cc(C(CO)CO[C@@H]2O[C@H](CO)[C@@H](O)[C@H](O)[C@H]2O)ccc1O (stereo partly drawn) | inactive | inactive | inactive | inactive | inactive | inactive |  |  |  |  | 
CC1=CC(=O)CC(C)(C)C1CO[C@@H]1O[C@H](CO)[C@@H](O)[C@H](O)[C@H]1O (stereo partly drawn) | inactive | inactive | inactive | inactive | inactive | inactive |  |  |  |  | 
O=C(O)CC1CCC(c2ccc(-c3ccc(Nc4ccc(C(F)(F)F)nc4)cn3)cc2)CC1 (stereo not drawn) | inactive | inactive | inactive | inactive | inactive | inactive |  |  |  |  | 
COC(=O)[C@H](Cc1cccc(C(=N)N)c1)[C@@H](C)NC(=O)c1ccc(-c2cc[n+]([O-])cc2)cc1 | inactive | inactive | inactive | inactive | inactive | inactive |  |  |  |  | 
CC1(C)CC[C@]2(C(=O)O[C@@H]3O[C@H](CO)[C@@H](O)[C@H](O)[C@H]3O)CC[C@]3(C)C(=CCC4[C@@]5(C)C[C@@H](O)[C@H](O)[C@@](C)(CO)C5[C@H](O)C[C@]43C)C2C1 (stereo partly drawn) | inactive | inactive | inactive | inactive | inactive | inactive |  |  |  |  | 
CNc1nc(Cc2ccccc2)nc2c1CCNC[C@@H]2C | inactive | inactive | inactive | inactive | inactive | inactive |  |  |  |  | 
C/C=C(\C)C(=O)OC[C@H]1O[C@H](O[C@H]2O[C@H](CO)[C@@H](O)[C@H](O)[C@H]2O[C@@H]2O[C@H](CO)[C@@H](O)[C@H](O)[C@H]2O)[C@H](O[C@@H]2O[C@H](CO)[C@@H](O)[C@H](O)[C@H]2O)[C@@H](O)[C@@H]1O | inactive | inactive | inactive | inactive | inactive | inactive |  |  |  |  | 
CC1CCC2C(C)(C)C(O)C(O)CC2(C)C12Cc1c(O)cc(CO)c(C=O)c1O2 (stereo not drawn) | inactive | inactive | inactive | inactive | inactive | inactive |  |  |  |  | 
CCC(C)C1NC(=O)C2C(C)CCN2C(=O)C(CC(O)CO)OC(=O)CCNC(=O)C(C)N(C)C(=O)C(C(C)C)N(C)C1=O (stereo not drawn) | inactive | inactive | inactive | inactive | inactive | inactive |  |  |  |  | 
CC(=O)c1[nH]cc(CCC(=O)O)c1CC(=O)O | inactive | inactive | inactive | inactive | inactive | inactive |  |  |  |  | 
C=C1C2CCC3C(CCC4[C@@]3(C)CCC[C@@]4(C)C(=O)O)(C2)[C@@H]1OC(=O)/C(C)=C\C (stereo partly drawn) | inactive | inactive | inactive | inactive | inactive | inactive |  |  |  |  | 
COc1cccc(C)c1C(=O)O[C@@H]1C[C@H](O[C@H]2[C@H](O)C[C@H](O[C@@H]3CCC[C@H]4[C@H]3C=C[C@@H]3CCCC/C=C/[C@H]5C=C(C(=O)O)[C@@H](C)C[C@@]56OC(=O)C(=C6O)OC(=O)[C@@]34C)O[C@@H]2C)O[C@H](C)[C@H]1O | inactive | inactive |  |  |  |  | 4.15% [at 11.6 µM] | 170% [at 11.5 µM] | 4.95% [at 11.6 µM] | -8.49% [at 11.5 µM] | 
C/C=C1/C[N+](C)([O-])C2Cc3c([nH]c4ccccc34)C(=O)CC1C2C(=O)OC (stereo not drawn) | inactive | inactive | inactive | inactive | inactive | inactive |  |  |  |  | 
NC(=O)NCCCC(NC(=O)Cc1ccccc1)C(=O)O (stereo not drawn) | inactive | inactive | inactive | inactive | inactive | inactive |  |  |  |  | 
COC(=O)C(CC1CCCC1)c1ccc(S(C)(=O)=O)cc1 (stereo not drawn) | inactive | inactive | inactive | inactive | inactive | inactive |  |  |  |  | 
CC1=C2C(=O)C=C(CO)C2C2OC(=O)C(CS(=O)(=O)O)C2C(OC(=O)Cc2ccc(O)cc2)C1 (stereo not drawn) | inactive | inactive | inactive | 3.67 µM (active) | inactive | inactive |  |  |  |  | 
C=C1CC[C@H]2[C@@](C)(CCC(O)[C@@]2(C)CO)[C@@H]1/C=C/C(=C\C(=O)O)C(=O)O (stereo partly drawn) | inactive | inactive | inactive | 5.21 µM (active) | inactive | inactive |  |  |  |  | 
CC(=O)/C=C/C1C(C)CC(O[C@@H]2O[C@H](CO)[C@@H](O)[C@H](O)[C@H]2O)CC1(C)C (stereo partly drawn) | inactive | inactive | inactive | 14.7 µM (active) | inactive | inactive |  |  |  |  | 
C=CC(C)(O)C1CC2C3(C)CCCC(C)(C)C3C(O)C(O)C2(C)O1 (stereo not drawn) | inactive | inactive | inactive | inactive | inactive | inactive |  |  |  |  | 
COC(=O)C1=COC(OC2OC(CO)C(O)C(O)C2O)C2C(COC(=O)/C=C/c3ccc(O)c(O)c3)C(O)C(O)C12 (stereo not drawn) | inactive | inactive | inactive | 2.51 µM (active) | inactive | inactive |  |  |  |  | 
COc1ccccc1N1CCN(CCCCNC(=O)c2ccc(-c3cscn3)cc2)CC1 | inactive | inactive | inactive | inactive | inactive | inactive |  |  |  |  | 

SMILES | Potency [1] | Potency [2] | Potency [3] | Potency [4] | Potency [5] | Potency [6] | activity change, negative = inhibition [3] | activity change, negative = thiol reactive [4] | activity, negative = inhibition [5] | redox activity (% of DA3003) [6] | outcome [3]
O=C(/C=C/c1ccc(O)cc1)OC[C@@]1(O)C=C[C@@H]2C(C(=O)O)=CO[C@@H](O[C@@H]3O[C@H](CO)[C@@H](O)[C@H](O)[C@H]3O)[C@@H]21 | inactive | inactive | inactive | 5.19 µM (active) | inactive | inactive |  |  |  |  | 
C[C@@H]1C[C@@H](O)[C@@]23CO[C@]2(CO)C[C@@H](O)CC3[C@@]12CC(c1ccoc1)OC2=O (stereo partly drawn) | inactive | inactive | inactive | 6.56 µM (active) | inactive | inactive |  |  |  |  | 
C=CC1(C)CC2CCC3C(C)(C(=O)O)CCCC3(C)C2=CC1=O (stereo not drawn) | inactive | inactive | inactive | inactive | inactive | inactive |  |  |  |  | 
C=C1C(=O)O[C@@H]2C[C@]3(C)[C@@H](CCC(C)=O)[C@@H]3C[C@H]12 | inactive | inactive | inactive | inactive | inactive | inactive |  |  |  |  | 
COc1cc(OC)cc(-c2ccc3c(-c4ccc(F)cc4)[nH]nc3n2)c1 | inactive | inactive | inactive | inactive | inactive | inactive |  |  |  |  | 
C=C1C[C@]23C[C@H]1CC[C@H]2[C@]1(C)CC[C@H](O)[C@@](C)(C(=O)O)[C@H]1[C@@H]3C(=O)O | inactive | inactive | inactive | inactive | inactive | inactive |  |  |  |  | 
Cc1cn2cc(CC(=O)N3CCC4(CC3)CN(Cc3ccc(-n5nccn5)cc3Cl)C4)nc2s1 | inactive | inactive | inactive | inactive | inactive | inactive |  |  |  |  | 
Cc1oc2nc3c(c(NC(=O)CN4CCCC4=O)c2c1C)CCCC3 | inactive | inactive | inactive | inactive | inactive | inactive |  |  |  |  | 
CC1(C)CC[C@]2(C(=O)O[C@@H]3O[C@H](CO)[C@@H](O)[C@H](O)[C@H]3O)CC[C@]3(C)C(=CCC4[C@@]5(C)C[C@H](O)[C@H](O[C@@H]6O[C@H](C(=O)O)[C@@H](O)[C@H](O)[C@H]6O)[C@@](C)(CO)C5CC[C@]43C)C2C1 (stereo partly drawn) | inactive | inactive |  |  |  |  |  | 8.46% [at 11.5 µM] | 1.06% [at 11.6 µM] | -11.2% [at 11.5 µM] | inactive [at 11.6 µM]
COc1cccc(C(=O)NCCNc2nc3cc(C)cc(C)c3cc2C#N)c1 | inactive | inactive | inactive | inactive | inactive | inactive |  |  |  |  | 
CC1(C)C2CC[C@@]34CC(CC[C@H]3[C@]2(C)CC[C@@H]1O[C@@H]1O[C@H](CO)[C@@H](O)[C@H](O)[C@H]1O)[C@](C)(O)C4 (stereo partly drawn) | inactive | inactive | inactive | inactive | inactive | inactive |  |  |  |  | 
Cc1cccc(NC(=O)CN2CCC(c3ccccn3)CC2)c1 | inactive | inactive | inactive | inactive | inactive | inactive |  |  |  |  | 
O=C(O)c1ccncc1Nc1nn(CCN2CCC(F)(F)CC2)c2ccc(F)cc12 | inactive | inactive | inactive | 1.34 µM (active) | inactive | inactive |  |  |  |  | 
CC1=C(CCC(C)O[C@@H]2O[C@H](CO)[C@@H](O)[C@H](O)[C@H]2O)C(C)(C)CC(O)C1 (stereo partly drawn) | inactive | inactive | inactive | 5.85 µM (active) | inactive | inactive |  |  |  |  | 
Cc1occc(=O)c1O[C@@H]1O[C@H](COC(=O)CC(C)(O)CC(=O)O)[C@@H](O)[C@H](O)[C@H]1O (stereo partly drawn) | inactive | inactive | inactive | inactive | inactive | inactive |  |  |  |  | 
CCC1OC(=O)C(C)CC(C)C(=O)/C(C)=C/C(C)C(=O)/C=C/C1(C)O (stereo not drawn) | inactive | inactive | inactive | inactive | inactive | inactive |  |  |  |  | 
CCC(C)C1NC(=O)C2CCCN2C(=O)C(CC(O)CO)OC(=O)CCNC(=O)C(C)N(C)C(=O)C(C(C)C)N(C)C1=O (stereo not drawn) (cyclo([X13]PI[NMeV][NMeA][βAla]); configuration not given here) | inactive | inactive | inactive | inactive | inactive | inactive |  |  |  |  | 
CCCNCCOc1ccc(NC(=O)c2c[nH]c3c2C(=O)CCC3)cc1F | inactive | inactive | inactive | inactive | inactive | inactive |  |  |  |  | 
C[C@@]1(O)[C@H](O)[C@@H](CO)O[C@H]1n1cnc2c(=O)[nH]c(N)nc21 | inactive | inactive | inactive | inactive | inactive | inactive |  |  |  |  | 
CC1(C)CCC[C@@]2(C)[C@H]1[C@H](O)C=C(CO)[C@]2(O)CO | inactive | inactive | inactive | inactive | inactive | inactive |  |  |  |  | 
N#CC1C(=O)N=C(c2cc(Cl)ccc2O)C=C1c1cc(OCc2ccccc2)cc(OCc2ccccc2)c1 (stereo not drawn) | inactive | inactive | inactive | inactive | inactive | inactive |  |  |  |  | 

— PubChem BioAssay (NCATS)
